# Bioassay records from PubChem.
# Tau fluor cs = counter-screen for tau fibril formation inhibitors. tau K18 P301L Alexa594 fluorescence, heparin fibrillization. Potency, µM (series often up to 57.7 µM), for inactives: at the top dose activity change, negative = decrease. 0.93% of 280,000 active; note: nearly all actives have a fitted effect of over 55% in size
#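 Human tau K18 P301L (15 uM unlabeled, 0.24 uM Alexa 594-labeled) in 100 mM sodium acetate pH 7 with 20 uM heparin, 6 hr at 37 C. ThT 30 uM added, 1 hr ambient; Alexa 594 FP and total fluorescence read at 555/632 nm.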
# Sfp PPTase inh = inhibitors of Bacillus subtilis Sfp phosphopantetheinyl transferase; Q9F4F7; Biochemical Sfp PPTase activity, qHTS; Potency, µM, without a hit: largest response in the series, negative = inhibition, most hits filed as inhibitors; 3.5% of 310,000 active; AID 1490;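 note: the enzyme is Sfp with the accession as filed and its product quenches rhodamine fluorescence; 0% = enzyme reaction without inhibitor and -100% = no enzyme wells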
#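 With Hepes-Na pH 7.6 buffer containing 10 mM MgCl2, Sfp (15 nM) modified BHQ-2-YbbR (12.5 uM) using rhodamine-CoA (5 uM). Two reads 30 minutes apart at 525/598 nm yielded each well's rate.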
# Tau ThT inhib = tau fibrillization inhibition (ThT binding) | P10636 | recombinant tau K18 P301L (four-repeat tau fragment), heparin-induced fibrillization, ThT fluorescence | Potency, µM (series often up to 57.4 µM), for inactives: at the highest dose activity, negative = inhibition, most hits filed as inhibitors | 2.1% of 270,000 active | AID 1460; note: nearly all actives have a fitted effect of over 55% in size
# Target sequence (P10636 561-689 P618L limits assumed): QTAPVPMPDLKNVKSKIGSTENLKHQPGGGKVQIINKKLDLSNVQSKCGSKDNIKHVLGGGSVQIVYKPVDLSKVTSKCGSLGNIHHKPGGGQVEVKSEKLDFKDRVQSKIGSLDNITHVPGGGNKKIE
#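 K18 P301L tau (15 uM + 0.24 uM Alexa 594-tagged), heparin 20 uM, NaOAc pH 7, 6 h 37 C; ThT 30 uM, 1 h RT, ex 450/em 510 nm.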
# PLK1 PBD inh = inhibitors of human PLK1 polo-box domain binding | P53350 | Plk1 PBD binding of FITC phosphopeptide, fluorescence polarization | Potency, µM, without a hit: max response, negative = inhibition, most hits filed as inhibitors | 2.8% of 360,000 active; note: series mostly up to about 57 µM; nearly all actives have a fitted effect of over 65% in size
# VDR inh = inhibitors of human vitamin D receptor. Potency, µM, inactives show max response, negative = inhibition, most hits filed as inhibitors. 0.93% of 400,000 active. VDR-SRC2-3 peptide fluorescence polarization, 2 h. AID 504847
# Target sequence (P11473 whole entry, looked up): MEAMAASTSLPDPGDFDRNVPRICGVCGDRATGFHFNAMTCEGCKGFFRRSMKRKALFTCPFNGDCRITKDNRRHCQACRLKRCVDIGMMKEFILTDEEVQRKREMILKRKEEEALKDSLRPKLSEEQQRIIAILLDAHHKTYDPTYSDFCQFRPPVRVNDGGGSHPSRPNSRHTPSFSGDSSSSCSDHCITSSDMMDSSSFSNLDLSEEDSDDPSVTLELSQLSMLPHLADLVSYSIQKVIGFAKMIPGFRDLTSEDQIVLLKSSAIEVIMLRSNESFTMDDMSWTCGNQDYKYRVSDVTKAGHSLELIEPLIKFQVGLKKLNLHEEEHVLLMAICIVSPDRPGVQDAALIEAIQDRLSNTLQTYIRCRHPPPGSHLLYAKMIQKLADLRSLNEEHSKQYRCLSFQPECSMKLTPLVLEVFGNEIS
#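 Measured by FP: displacement of SRC2-3 coactivator peptide from VDR by library compounds, following a two-hour ambient incubation.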
# Tau FP inhib = inhibitors of human tau fibril formation. K18 P301L tau heparin fibrillization, Alexa594 FP, 6 h. Potency, µM (top dose mostly 57.7 µM), inactives show at the highest dose activity, negative = inhibition, usual class: inhibitors. 0.39% of 280,000 active. AID 1468; note: nearly all actives have a fitted effect of over 55% in size
#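 K18 P301L tau (15 uM unlabeled/0.24 uM Alexa 594-labeled, final) + compound + heparin 20 uM final; 100 mM NaOAc pH 7; 6 hr 37 C; ThT 30 uM final added, 1 hr RT; FP ex 555/em 632 nm.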
# Active calls of the source: *; u = inconclusive; x = no result given; [ ] = remark or other dose. Only some compounds are listed: those with a hit (about 6% of all), similar ones and a draw of the others. Calls come from the whole dose curve; as a rule, active = well fitted curve in the direction sought with a large enough effect; inconclusive = small, poorly fitted or top-dose-only effect, or another doubt; inactive = no such curve, though single readings can be large; an effect the other way counts as inactive or inconclusive. Unless noted, % is set by controls: 0 for no effect and ±100 for the full control effect; potency is the fitted concentration of half-maximal effect.
SMILES,Tau fluor cs,Sfp PPTase inh,Tau ThT inhib,PLK1 PBD inh,VDR inh,Tau FP inhib
CCOc1ccc(N2CC(C(=O)NCc3cccc(C)c3)CC2=O)cc1 (stereo not given),-5.7%,4.3%,-14.2%,5.97µM*,-26.2%,3.0%
COC(C(=O)N/N=C(\C)c1ccc(O)cc1)c1ccccc1 (stereo not given),x,-1.6%,x,-4.1%,-0.7%,x
O=C(N/N=C/c1cn(-c2cccs2)nc1-c1ccccc1)c1ccc(O)cc1,10µM*[quencher],-12.9%,4.7%,-3.6%,3.1%,u
c1ccc(-c2cc3c(ccc4nonc43)nn2)cc1,-5.5%,25.4%,-8.0%,0.1%,7.3%,-3.0%
CCCCCC(=O)NC(Cc1ccc(OC)c([N+](=O)[O-])c1)C(=O)O (stereo not given),-1.7%,-2.2%,0.1%,21.2µM*,u,-8.8%
COc1ccc(OCC(=O)OCc2cc(=O)n3nc(C4CCCCC4)sc3n2)cc1,-0.5%,x,-7.3%,x,-2.6%,-3.8%
COc1ccccc1N1CCN(/N=C/C=C/c2ccccc2[N+](=O)[O-])CC1,u,-3.9%,14.1µM*,6.1%,-18.9%,12.1%
COC(=O)/C=C1\S/C(=N\N=C\CC(=O)OC)NC1=O,-8.3%,u,7.08µM*,-12.2%,-13.5%,-4.0%
Cc1ccc(-c2cn3c(n2)sc2cc(C(=O)N4CCCCC4)ccc23)cc1,3.2%,x,-8.5%,x,-5.0%,4.9%
CCn1cc(C(=O)N2CC(C)CC(C)C2)c(=O)c2cc(S(=O)(=O)N(C)C)ccc21 (stereo not given),-2.2%,4.0%,-5.6%,21.2µM*,-16.4%,-4.6%
O=C(O)Cn1c(-c2ccccc2)nc2ccccc21,2.7%,21.6%,-2.8%,26.7µM*,-6.0%,1.9%
Cc1ccc2nsnc2c1NC(=O)Cc1ccc(Cl)cc1,7.5%,7.7%,6.7%,-9.2%,0.2%,-0.3%
CCCCc1ccc(Nc2ncnc3c2cnn3-c2ccc(C)cc2)cc1,-20.6%,x,1.8%,x,3.5%,-5.6%
CCCOc1ccc(C2C(=O)N(C3CCCCCC3)CC(=O)N2Cc2ccc(OC)cc2)cc1OC (stereo not given),-7.6%,x,-11.8%,x,-4.1%,-3.6%
O=C(Nc1nc(=O)c2ccccc2s1)c1ccc(Cl)cc1,-5.3%,25.1µM*,-6.0%,u,-14.5%,u
O=C(O)c1cccc(NC2=C(Cl)C(=O)c3ccccc3C2=O)c1,3.98µM*[quencher],25.1µM*,2.82µM*,16.8µM*,u,25.1µM*
Cc1[nH]c2ccccc2c1/C=N/NC(=O)CCC(=O)NCc1ccccc1,u,1.6%,u,11.9µM*,-21.3%,9.0%
CC1CCCN(Cc2c(O)ccc3c2O/C(=C\c2ccco2)C3=O)C1 (stereo not given),-5.5%,35.5µM*,u,u,-19.1%,-6.2%
COc1ccc2c(c1)cc(C(=O)N[C@H](C(=O)N1CCC(C(=O)O)CC1)C(C)C)n2C,x,2.2%,x,1.5%,14.1%,x
CN1C(=O)c2c(sc3c2CCCC3)NC1c1ccccc1O (stereo not given),u,39.8µM*,u,x,x,-10.6%
CCOC(=O)c1cc2c(OC)ccc(OC)c2n1CC(=O)c1ccccc1,x,8.4%,x,-9.8%,-13.3%,x
CC(=O)C(/C=N/c1cc(-c2ccc(C)cc2)nn1-c1ccccc1)=C(\C)O,6.8%,-26.2%,9.4%,-8.1%,-15.1%,6.3%
Cc1ccc(C(=O)O)cc1-c1ccc(/C=C2\SC(=O)N(CC(=O)Nc3ccccc3)C2=O)o1,2.3%,17.8µM*,u,u,17.2%,0.9%
CCOc1ccccc1NC(=O)CCS(=O)(=O)c1ccc2c(c1)CCN2C(C)=O,x,6.7%,x,21.2µM*,-5.1%,x
Cc1c(Cl)ccc2sc(N3CCN(C(=O)C4CC4)CC3)nc12,-20.5%,x,u,x,6.2%,-6.6%
SMILES,Tau fluor cs,Sfp PPTase inh,Tau ThT inhib,PLK1 PBD inh,VDR inh,Tau FP inhib
O=C(CS(=O)(=O)Cc1ccccc1)c1ccccc1,x,x,x,-2.3%,x,x
COc1ccc(-c2noc(CCC(=O)O)n2)cc1,-6.9%,3.9%,-0.7%,0.0%,-12.8%,-6.5%
CCC(=O)/C=C1/Sc2ccc(OC)cc2N1CCO,-5.6%,-1.8%,-2.5%,13.4µM*,u,1.4%
CC(C)CNC(=O)C1(C)CCN1C(=O)c1ccc(C(C)(C)C)cc1 (stereo not given),x,x,x,-2.5%,x,x
CNC(=S)N(CCc1c(C)[nH]c2ccc(Cl)cc12)Cc1cccs1,15.8µM*[quencher],15.5%,-11.9%,x,x,u
O=C1Nc2ccccc2SC1=Cc1ccccc1,x,x,x,-4.9%,x,x
O=C(/C=C/c1ccc(-c2ccccc2[N+](=O)[O-])o1)c1ccc(Br)cc1,u,-1.1%,7.94µM*,-14.2%,4.7%,-5.3%
NC(=O)c1ccc(NC(=O)c2cncn2-c2ccccc2)cc1,x,19.4%,x,23.8µM*,79.4µM*,x
Cc1cccc(C)c1NC(=O)c1cc(S(=O)(=O)N2CCc3ccccc3C2)ccc1F,-9.7%,x,0.1%,x,17.3%,-3.3%
COc1ccccc1C(=O)Nc1nnc(SCc2cc(=O)n3ccc(C)cc3n2)s1,-4.1%,x,-2.1%,x,3.2%,-0.9%
COc1ccc2nc(C)cc(N/N=C/c3cccc(OC)c3O)c2c1,x,u,x,-0.3%,12.0%,x
O=c1oc2ccccc2cc1-c1ccccc1,-10.4%,15.9%,-11.3%,-8.9%,-4.6%,-1.2%
Cc1ccnc(N=O)c1,x,x,x,10.6µM*,-22.8%,x
CN(C)/C=N/c1nc2ncc(-c3ccc(Cl)cc3)c(/N=C/N(C)C)n2n1,2.3%,22.4%,2.9%,26.7µM*,-7.8%,-5.3%
